We go through 18 compounds from PubChem BioAssay (NCATS).

Each structure is given as a SMILES string. Inconclusive results are not listed. Entries that show only a call come without a potency. Active and inactive are the calls of the source. Calls follow the shape of the dose curve; as a rule, active = well fitted inhibition curve with a large enough effect; inconclusive = small, poorly fitted or top-dose-only effect; inactive = flat fitted curve, though single readings scatter.
Potency is read from the fitted curve at half-maximal effect.

The test has as its system Zika virus NS2B-NS3 protease. The experiment in a line: Primary screen GU AMC qHTS for Zika virus inhibitors (AID 1347154). Also: nearly all actives have a fitted effect of over 70% in size. The following applies: Zika NS2B-NS3 unlinked protease, AMC fluorogenic substrate; series mostly up to 54.1 µM. The procedure, abridged: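 Fluorogenic AMC-substrate cleavage by noncovalent NS2B-NS3 protease complex (25 nM, pH 8.0 Tris buffer with Tween 20) followed for 15 minutes at room temperature (~20% conversion). Percent inhibition from ex340/em450 signal change, fitted by 4-parameter Hill equation.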
`NCCNc1cccc2ccccc12`: the Potency is 14.4 µM (active).

On to `C[C@@H](O)[C@H]1C(=O)N2C(C(=O)O)=C(S[C@@H]3CN[C@H](CNS(N)(=O)=O)C3)[C@H](C)[C@H]12`, for which the Potency entry was “inactive”. The entry for `CCc1cc(Cl)c(OC)c(C(=O)NC[C@@H]2CCCN2CC)c1O` is “inactive”; for `NC(=O)n1c(O)c(C(=O)c2cccs2)c2cc(Cl)ccc21` it is “inactive”. Regarding `COc1ccc(S(=O)(=O)N2c3ccc(Cl)cc3[C@@](O)(c3ccccc3Cl)[C@H]2C(=O)N2CCC[C@@H]2C(N)=O)cc1OC`, the Potency result is “inactive”. For `CC(O)Cn1cnc2c1c(=O)n(C)c(=O)n2C` (stereo not drawn), the Potency result is “inactive”.

With `CC(=O)O[C@H]1C[C@@H]2CC[C@@H]3[C@H](CC[C@@]4(C)[C@H]3C[C@H]([N+]3(C)CCCCC3)[C@@H]4OC(C)=O)[C@@]2(C)C[C@@H]1N1CCCCC1`, the Potency result is “inactive”. As for `CN(C)CCN1C(=O)c2ccccc2N(C)c2ccccc21`, the entry is “inactive”; as for `O=c1[nH]c(=O)n([C@H]2C[C@H](O)[C@@H](CO)O2)cc1F`, “inactive”; as for `CCCCCCCCCCCCCCCCO`, “inactive”. For `CCOc1ccccc1C(N)=O`, the Potency result was “inactive”. With `CCc1nn(CCCN2CCN(c3cccc(Cl)c3)CC2)c(=O)n1CCOc1ccccc1`, the Potency entry was “inactive”. As to `Cc1ccc(-c2ncc(Cl)cc2-c2ccc(S(C)(=O)=O)cc2)cn1`, the Potency result was “inactive”. `Cc1cccc(C)c1NC(=O)c1ccccc1C(=O)O`: the Potency result was “inactive”. For the compound `CC(C)[N+](C)(C)CC(O)COc1cccc2ccccc12` (stereo not drawn), the Potency entry is “inactive”. The entry for `CCCCCCCCNC(C)C(O)c1ccc(SC(C)C)cc1` (stereo not drawn) is “inactive”; for `CCOC(=O)[C@H](CCc1ccccc1)N[C@@H](C)C(=O)N1[C@H](C(=O)O)C[C@@H]2CCC[C@@H]21` it is “inactive”. With `COc1cc(C(=O)N2CCCCCCC2)cc(OC)c1OC`, the Potency result was “inactive”.
